Experimental data reported in PubChem BioAssay AID2283179 (EPA ToxCast).
Results filed as inconclusive are left out. Activity calls are given as the source filed them. How the source made its calls: active means hit-call score of the fitted dose curve at least 0.9, where 1 is the maximum; inconclusive means response in the unintended direction; inactive means score below 0.9.

These molecules were tested against human Microtubule Affinity Regulating Kinase 1 (MARK1), MARK1 (gene 4139) (UniProt Q9P0L2) (assay: NVS_ENZ_hMARK1: NovaScreen (NVS) Enzymatic Assay for human Microtubule Affinity Regulating Kinase 1 (MARK1)).
Sequence of human Microtubule Affinity Regulating Kinase 1 (MARK1), MARK1 (gene 4139) (Q9P0L2 whole entry, looked up): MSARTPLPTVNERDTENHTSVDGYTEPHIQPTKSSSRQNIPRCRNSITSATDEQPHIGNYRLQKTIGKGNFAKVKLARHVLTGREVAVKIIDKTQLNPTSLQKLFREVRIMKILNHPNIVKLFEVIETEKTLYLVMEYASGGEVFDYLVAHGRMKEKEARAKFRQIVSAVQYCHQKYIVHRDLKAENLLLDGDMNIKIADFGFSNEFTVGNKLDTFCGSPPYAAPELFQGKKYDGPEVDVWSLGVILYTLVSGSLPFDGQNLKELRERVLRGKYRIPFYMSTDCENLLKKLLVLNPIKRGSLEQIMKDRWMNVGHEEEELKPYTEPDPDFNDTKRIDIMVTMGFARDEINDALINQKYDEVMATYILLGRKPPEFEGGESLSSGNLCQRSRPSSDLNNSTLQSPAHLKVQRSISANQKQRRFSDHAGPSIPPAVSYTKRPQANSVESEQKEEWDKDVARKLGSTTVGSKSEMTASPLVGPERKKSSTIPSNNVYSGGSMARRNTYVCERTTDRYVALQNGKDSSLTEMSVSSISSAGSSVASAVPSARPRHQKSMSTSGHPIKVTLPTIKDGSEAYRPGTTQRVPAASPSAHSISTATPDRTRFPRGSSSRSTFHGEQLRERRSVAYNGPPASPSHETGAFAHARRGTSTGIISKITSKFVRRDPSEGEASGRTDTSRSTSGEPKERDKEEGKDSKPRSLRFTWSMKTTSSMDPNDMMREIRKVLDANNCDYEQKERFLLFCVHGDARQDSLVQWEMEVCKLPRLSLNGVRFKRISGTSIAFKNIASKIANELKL
Procedure: NVS_ENZ_hMARK1 is a biochemical, single-readout assay that uses extracted gene-proteins in a cell-free assay. Measurements were taken 1 hour after chemical dosing in a 384-well plate.NVS_ENZ_hMARK1 is one of one assay component(s) measured or calculated from the NVS_ENZ_hMARK1 assay. It is designed to make measurements of enzyme activity, a form of enzyme reporter, as detected with fluorescence intensity signals by Fluorescence and electrophoretic mobility shift technology.Data from the assay component NVS_ENZ_hMARK1 was analyzed into 1 assay endpoint. This assay endpoint, NVS_ENZ_hMARK1, was analyzed in the positive analysis fitting direction relative to DMSO as the negative control and baseline of activity. Using a type of enzyme reporter, loss-of-signal activity can be used to understand changes in the enzymatic activity as they relate to the gene MARK1. Furthermore, this assay endpoint can be referred to as a primary readout, because this assay has produced multiple assay endpoints where this one serves a enzymatic activity function. To generalize the intended target to other relatable targets, this assay endpoint is annotated to the kinase intended target family, where the subfamily is serine/threonine kinase.
Binding assays used specific radioligands (tritiated, iodinated) with non-radioactive competitive displacement ligands in agonist or antagonist protocols (as indicated) and various reference compounds and inhibitors to titrate specific binding to receptors and transporters. Most enzyme assays (CYPs, kinases, phosphatases, proteases, HDACs) used recombinant protein and specific substrates (fluorescence mostly, some colorimetric and radioactive) and inhibitors, followed by a biochemical separation of substrate and product. All assays for the biochemical HTS were initially run in duplicate at a single concentration (10 uM for CYP450 assays and 25 uM for all others). Assay-chemical combinations meeting a pre-defined threshold (e.g., 30% inhibition and other criteria defined below) were then run in singleton concentration-response format with maximum concentration of 20 uM for CYPs and 50 uM for all others. Each assay was run with positive and negative controls, and concurrent controls on every plate. The follow-up (secondary) screen tested active chemical-pairs in concentration series, as well as a few additional assays not tested in the primary screen, some selected negative inactives, and several cases re-run in the concentration series for confirmatory purposes.
In the case of `CN(C)[C@@H]1C(=O)C(C(N)=O)=C(O)[C@@]2(O)C(=O)C3=C(O)c4c(O)cccc4[C@@](C)(O)[C@H]3[C@H](O)[C@@H]12`, the AC50 is reported as 18 µM (active). `CNC(=S)S` was tested, and the outcome was “inactive”. With `N#CSCSC#N` the outcome was “inactive”. With `Nc1c(Cl)cc([N+](=O)[O-])cc1Cl` the outcome was “inactive”. With `CCNC(=O)NC(=O)C(C#N)=NOC` the outcome was “inactive”. `CCOP(=S)(OCC)Oc1nc(Cl)n(C(C)C)n1` was tested, and the outcome was “inactive”. `O=S(=O)(O)C(F)(F)C(F)(F)C(F)(F)C(F)(F)C(F)(F)C(F)(F)C(F)(F)C(F)(F)F` was tested, and the AC50 was 36.8 µM (active). `COP(=S)(OC)Oc1nc(Cl)c(Cl)cc1Cl` was tested, and the outcome was “inactive”. For `COc1nc(C)nc(NC(=O)NS(=O)(=O)c2ccccc2CCC(F)(F)F)n1`, the outcome was “inactive”. In the case of `COC(=O)c1ccccc1S(=O)(=O)NC(=O)N(C)c1nc(C)nc(OC)n1`, the outcome is reported as “inactive”. `CCOP(=O)(OCC)Oc1nc(Cl)c(Cl)cc1Cl` was tested, and the outcome was “inactive”. `O=C(O)C(F)(F)C(F)(F)C(F)(F)C(F)(F)C(F)(F)C(F)(F)C(F)(F)F` was tested, and the outcome was “inactive”.
